From PubChem BioAssay (NCI)
About 79,000 compounds went through this panel and 15% of them were active in at least one assay; those are over-represented in the sample as a whole. The source made the active and inactive calls. Rule as the data show it: active = growth inhibition above about 70%; inactive = the rest.

Assays:
[1] = NCI Yeast Anticancer Drug Screen. Data for the wt1 strain (AID 149);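 also: 0% = growth of vehicle-treated wt1 cultures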; conditions: S. cerevisiae wt1 strain (SPY 50644) growth inhibition, hits give high values
Outline: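 wt1 yeast, compound-treated; % growth inhibition vs vehicle control.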

[2] = NCI Yeast Anticancer Drug Screen. Data for the rad50EPP+ strain (AID 151);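 also: 0% = growth of vehicle-treated control cultures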; conditions: S. cerevisiae rad50 mutant strain, hits give high values
Outline: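 Strain rad50EPP+; compound exposure; % growth inhibition vs vehicle.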

[3] = NCI Yeast Anticancer Drug Screen. Data for the mgt1 strain (AID 153); conditions: S. cerevisiae mgt1 mutant growth inhibition, hits give high values
Outline: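 Read-out: yeast growth inhibition vs vehicle control. Strain mgt1, drawn from a panel altered in DNA damage repair or cell cycle control.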

[4] = NCI Yeast Anticancer Drug Screen. Data for the rad50 strain (AID 155);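 also: 0% = growth of vehicle-only cultures of the same strain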; conditions: S. cerevisiae rad50 strain growth inhibition, hits give high values
Outline: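 Genetically altered yeast (DNA repair pathway); compound treatment; growth inhibition vs vehicle ctrl.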

[5] = NCI Yeast Anticancer Drug Screen. Data for the mec2-1 strain (AID 157); conditions: S. cerevisiae mec2-1 strain, hits give high values
Outline: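 Cells of the genetically defined mec2-1 yeast strain are incubated with test compound. Inhibition of growth is calculated against vehicle-treated controls.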

[6] = NCI Yeast Anticancer Drug Screen. Data for the rad14 strain (AID 159);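 also: 0% = growth of vehicle-treated control cultures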; conditions: S. cerevisiae rad14 strain growth inhibition, hits give high values
Outline: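 Test compounds were applied to a repair-deficient yeast strain. Its growth was then compared with that of cultures given vehicle alone, and inhibition was expressed relative to those controls.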

[7] = NCI Yeast Anticancer Drug Screen. Data for the sgs1 mgt1 strain (AID 161);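 also: 0% = growth of cultures given vehicle only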; conditions: S. cerevisiae sgs1 mgt1 strain, hits give high values
Outline: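 Read-out: growth inhibition vs vehicle controls. Cells: mutant yeast strain deficient in DNA damage repair.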

[8] = NCI Yeast Anticancer Drug Screen. Data for the CLN2oe strain (AID 163);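 also: 0% = growth of vehicle-only control cultures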; conditions: S. cerevisiae CLN2oe strain, hits give high values
Outline: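 Strain altered in cell-cycle control, incubated with compound; growth compared to solvent-treated controls.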

[9] = NCI Yeast Anticancer Drug Screen. Data for the cln2 rad14 strain (AID 165);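 also: 0% = growth equal to vehicle treated cultures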; conditions: S. cerevisiae cln2 rad14 strain, hits give high values
Outline: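 The screen exposed genetically defined yeast (cln2 rad14) to test compounds and scored growth inhibition relative to vehicle-treated controls.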

[10] = NCI Yeast Anticancer Drug Screen. Data for the bub3 strain (AID 167); conditions: S. cerevisiae bub3 mutant strain, hits give high values
Outline: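 Yeast carrying a defined mutation is treated with each compound, and growth is compared with that of vehicle-exposed cells to give inhibition.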

[11] = NCI Yeast Anticancer Drug Screen. Data for the wt2 strain (AID 169);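 also: 0% = growth of vehicle-treated yeast cultures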; conditions: S. cerevisiae wt2 strain growth inhibition, hits give high values
Outline: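 Steps: yeast strain treated with compound; growth recorded; inhibition calculated relative to cultures given vehicle alone.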

[12] = NCI Yeast Anticancer Drug Screen. Data for the mlh1 strain (AID 171);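 also: 0% = growth of vehicle-treated control cultures of the same strain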; conditions: S. cerevisiae mlh1 strain growth inhibition, hits give high values
Outline: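 Yeast screen: mutant strain plus compound, growth scored against vehicle control wells.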

[13] = NCI Yeast Anticancer Drug Screen. Data for the sgs1 strain (AID 173);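 also: 0% = growth of vehicle-only control cultures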; conditions: S. cerevisiae sgs1 mutant, hits give high values
Outline: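 Inhibition of yeast growth served as the measure. The mutant strain was treated with each compound, and growth was normalised to cultures receiving vehicle alone.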

[14] = NCI Yeast Anticancer Drug Screen. Data for the mlh1 rad18 strain (AID 175); conditions: S. cerevisiae mlh1 rad18 strain growth inhibition, hits give high values
Outline: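 Compound-treated yeast growth, normalised to vehicle controls. Strain bears defined DNA repair mutations.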

[15] = NCI Yeast Anticancer Drug Screen. Data for the rad18 strain (AID 177); conditions: S. cerevisiae rad18 mutant growth inhibition, hits give high values
Outline: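 Inhibition values reflect reduced yeast growth compared with vehicle-treated controls, using a strain engineered with a DNA damage repair defect.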

[16] = at 5.0 µM (retest, dose inferred, filed as 0.5)
[17] = at 50.0 µM (retest, dose inferred, filed as 5.0)

Measured: growth inhibition

O=C(O)c1ccccc1NC(=S)c1ccccc1
inactive: [1]; at 1.2 µM 4% | [1]; at 3.7 µM 1% | [1]; at 11.0 µM -4% | [1]; at 33.0 µM -5% | [1]; at 100.0 µM 26% | [2]; at 1.2 µM 13% | [2]; at 3.7 µM 14% | [2]; at 11.0 µM 34% | [2]; at 33.0 µM 53% | [3]; at 1.2 µM 5% | [3]; at 3.7 µM 0% | [3]; at 11.0 µM -3% | [3]; at 33.0 µM 18% | [4]; at 1.2 µM -3% | [4]; at 3.7 µM -26% | [4]; [16] 53% | [4]; at 11.0 µM -20% | [4]; at 33.0 µM -11% | [4]; at 50.0 µM 4.25% | [5]; at 1.2 µM -31% | [5]; at 3.7 µM -10% | [5]; [16] 63% | [5]; at 11.0 µM -26% | [5]; at 33.0 µM -23% | [5]; at 50.0 µM 11.6% | [5]; at 100.0 µM 10% | [6]; at 1.2 µM 2% | [6]; at 3.7 µM 4% | [6]; at 11.0 µM -4% | [6]; at 33.0 µM 17% | [6]; at 100.0 µM 68% | [7]; [16] -20% | [7]; [17] 65% | [7]; at 50.0 µM -0.55% | [8]; at 1.2 µM 0% | [8]; at 3.7 µM 11% | [8]; at 11.0 µM 6% | [8]; at 33.0 µM 10% | [8]; at 100.0 µM 33% | [9]; [16] 27% | [9]; [17] 54% | [9]; at 50.0 µM 1% | [10]; at 1.2 µM -16% | [10]; at 3.7 µM -12% | [10]; [16] 16% | [10]; at 11.0 µM 0% | [10]; at 33.0 µM 5% | [10]; at 50.0 µM 17.4% | [11]; at 1.2 µM -1% | [11]; at 3.7 µM 5% | [11]; at 11.0 µM 1% | [11]; at 33.0 µM 1% | [11]; at 100.0 µM 42% | [12]; at 1.2 µM 3% | [12]; at 3.7 µM 5% | [12]; at 11.0 µM 3% | [12]; at 33.0 µM 5% | [12]; at 100.0 µM 62% | [13]; at 1.2 µM -18% | [13]; at 3.7 µM -6% | [13]; at 11.0 µM -12% | [13]; at 33.0 µM -4% | [13]; at 100.0 µM 53% | [14]; [16] 43% | [14]; at 50.0 µM 1.6% | [15]; at 1.2 µM -16% | [15]; at 3.7 µM -4% | [15]; at 11.0 µM -8% | [15]; at 33.0 µM 16% | [15]; at 100.0 µM 69%
active: [2]; at 100.0 µM 83% | [3]; at 100.0 µM 81% | [4]; [17] 97% | [4]; at 100.0 µM 83% | [5]; [17] 96% | [10]; [17] 79% | [10]; at 100.0 µM 70% | [14]; [17] 99%

CCOC(=O)c1cnc2cc(C(F)(F)F)ccc2c1N=[N+]=[N-]
active: [1]; at 100.0 µM 87% | [2]; at 100.0 µM 82% | [3]; at 100.0 µM 92% | [4]; at 100.0 µM 83% | [5]; at 100.0 µM 90% | [6]; at 100.0 µM 93% | [8]; at 100.0 µM 87% | [10]; at 100.0 µM 74% | [11]; at 100.0 µM 93% | [12]; at 100.0 µM 87% | [13]; at 33.0 µM 75% | [13]; at 100.0 µM 94% | [15]; at 100.0 µM 88%
inactive: [1]; at 1.2 µM 3% | [1]; at 3.7 µM 4% | [1]; at 11.0 µM 8% | [1]; at 33.0 µM 37% | [2]; at 1.2 µM 6% | [2]; at 3.7 µM 13% | [2]; at 11.0 µM 26% | [2]; at 33.0 µM 54% | [3]; at 1.2 µM 4% | [3]; at 3.7 µM 6% | [3]; at 11.0 µM 22% | [3]; at 33.0 µM 66% | [4]; at 1.2 µM 8% | [4]; at 3.7 µM 25% | [4]; [16] 7% | [4]; at 11.0 µM 23% | [4]; at 33.0 µM 50% | [4]; [17] 20% | [4]; at 50.0 µM 44.4% | [5]; at 1.2 µM 14% | [5]; at 3.7 µM 12% | [5]; [16] -3% | [5]; at 11.0 µM 22% | [5]; at 33.0 µM 56% | [5]; [17] 4% | [5]; at 50.0 µM 20.2% | [6]; at 1.2 µM 7% | [6]; at 3.7 µM 3% | [6]; at 11.0 µM 12% | [6]; at 33.0 µM 49% | [7]; [16] -1% | [7]; [17] -3% | [7]; at 50.0 µM 43.4% | [8]; at 1.2 µM 11% | [8]; at 3.7 µM 12% | [8]; at 11.0 µM 18% | [8]; at 33.0 µM 64% | [9]; [16] -4% | [9]; [17] 1% | [9]; at 50.0 µM 25.1% | [10]; at 1.2 µM 11% | [10]; at 3.7 µM 7% | [10]; [16] -17% | [10]; at 11.0 µM 14% | [10]; at 33.0 µM 46% | [10]; [17] 48% | [10]; at 50.0 µM -3.4% | [11]; at 1.2 µM 2% | [11]; at 3.7 µM 2% | [11]; at 11.0 µM 14% | [11]; at 33.0 µM 59% | [12]; at 1.2 µM 7% | [12]; at 3.7 µM 6% | [12]; at 11.0 µM 15% | [12]; at 33.0 µM 51% | [13]; at 1.2 µM 10% | [13]; at 3.7 µM 12% | [13]; at 11.0 µM 25% | [14]; [16] -4% | [14]; [17] 12% | [14]; at 50.0 µM 59.9% | [15]; at 1.2 µM 15% | [15]; at 3.7 µM 22% | [15]; at 11.0 µM 33% | [15]; at 33.0 µM 58%

c1ccc2c(c1)C(=NCCCN1CCCCCC1)c1cccn1-2
active: [1]; at 100.0 µM 93% | [4]; at 50.0 µM 78.2% | [4]; at 100.0 µM 97% | [5]; at 100.0 µM 98% | [6]; at 100.0 µM 98% | [10]; at 50.0 µM 94.9% | [10]; at 100.0 µM 97% | [11]; at 100.0 µM 96% | [12]; at 100.0 µM 96% | [13]; at 100.0 µM 96% | [14]; at 50.0 µM 89.8%
inactive: [1]; at 1.2 µM -2% | [1]; at 3.7 µM -1% | [1]; at 11.0 µM 2% | [1]; at 33.0 µM -1% | [2]; at 1.2 µM -3% | [2]; at 3.7 µM -4% | [2]; at 11.0 µM -4% | [2]; at 33.0 µM 3% | [2]; at 100.0 µM 63% | [4]; at 1.2 µM -3% | [4]; at 3.7 µM -8% | [4]; [16] -3% | [4]; at 11.0 µM -9% | [4]; at 33.0 µM -6% | [4]; [17] -6% | [5]; at 1.2 µM -3% | [5]; at 3.7 µM 1% | [5]; [16] 0% | [5]; at 11.0 µM 4% | [5]; at 33.0 µM 0% | [5]; [17] -3% | [5]; at 50.0 µM 68.2% | [6]; at 1.2 µM -15% | [6]; at 3.7 µM -3% | [6]; at 11.0 µM -2% | [6]; at 33.0 µM 4% | [9]; [16] -7% | [9]; [17] -5% | [9]; at 50.0 µM 61.4% | [10]; at 1.2 µM 0% | [10]; at 3.7 µM -4% | [10]; [16] 6% | [10]; at 11.0 µM 0% | [10]; at 33.0 µM 10% | [10]; [17] -3% | [11]; at 1.2 µM -2% | [11]; at 3.7 µM -4% | [11]; at 11.0 µM -2% | [11]; at 33.0 µM -3% | [12]; at 1.2 µM -2% | [12]; at 3.7 µM -2% | [12]; at 11.0 µM 0% | [12]; at 33.0 µM 4% | [13]; at 1.2 µM -4% | [13]; at 3.7 µM -2% | [13]; at 11.0 µM -1% | [13]; at 33.0 µM 4% | [14]; [16] -2% | [14]; [17] -2%
